Hits are enriched below; roughly 21% of the tested compounds scored in any of these assays.
Shiga inhibitor – Shiga toxin inhibition; Vero cells, Shiga toxin protein synthesis inhibition reporter; inhibition, % at 38.7 µM; hit rate 9.2% among 290,000; AID 2315; in the data active = inhibition mostly above about 28%, no sharp cut-off; inactive = mostly below about 43%; also: 0% is about no effect
NS1 inh – inhibitors of influenza NS1 protein function. Potency, µM (series often up to 46.1 µM), without a hit: top-dose activity, positive = more growth. hit rate 0.4% among 270,000. AID 2326; also: potency is read from the fitted curve at half-maximal effect; actives are rising curves; nearly all actives have a fitted effect of over 50% in size
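Compounds were scored for reversing the slow growth caused by influenza A NS1 in S. cerevisiae, measured by optical density at 600 nm. Assay medium contained 2% galactose at pH 6.0; NS1-free yeast of the same strain were the positive control.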
SARS PLpro yeast – inhibitors of SARS-CoV papain-like protease in yeast. Potency, µM (top dose mostly 32.9 µM), for the others: top-dose activity, positive = growth rescue, actives largely listed as activators. hit rate 0.19% among 330,000. S. cerevisiae expressing SARS-CoV PLpro, growth rescue; also: potency is read from the fitted curve at half-maximal effect; 0% is about no effect; nearly all actives have a fitted effect of over 55% in size
Cycloheximide cs – counter-screen hit for Shiga toxin inhibitors, cycloheximide. cell reporter, cycloheximide protein synthesis inhibition counterscreen. max response, %. hit rate 12% among 300,000. AID 2314; in the data active = max response mostly above about 13%, no sharp cut-off; inactive = mostly below about 14%; also: read at 38.3 µM for the half of the compounds with a filed dose; 0% is about no effect
Pf growth 48h – P. falciparum growth inhibition at 48 hours (one generation) | P. falciparum luciferase growth in erythrocytes, 48 h | AID 504832 | hit rate 5.9% among 310,000 | Potency, µM (series often up to 28.7 µM), without a hit: at the highest dose activity change, negative = inhibition, hits mostly inhibitors; active = well fitted inhibition curve with a large enough effect; inconclusive = small, poorly fitted or top-dose-only effect, or another doubt; inactive = no such curve, though single readings can be large or run the other way; also: potency is read from the fitted curve at half-maximal effect; % is scaled to controls: 0 for no effect and ±100 for the full control effect
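Firefly luciferase activity from engineered P. falciparum reports growth; inhibitors lower the luminescent signal. Cultures contained 2% hematocrit erythrocytes at 0.1% final parasitemia.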
Pf growth 96h – inhibits malaria parasite growth, 96 h; P. falciparum luciferase reporter growth, 96 h; Potency, µM (series often up to 28.7 µM), for the others: top-dose activity change, negative = inhibition, hits mostly inhibitors; hit rate 6.9% among 320,000; AID 504834; active = well fitted inhibition curve with a large enough effect; inconclusive = small, poorly fitted or top-dose-only effect, or another doubt; inactive = no such curve, though single readings can be large or run the other way; also: potency is read from the fitted curve at half-maximal effect; % is scaled to controls: 0 for no effect and ±100 for the full control effect
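96 h incubation, 37 C, 5% CO2, of luciferase-reporter P. falciparum-infected RBCs (2% hematocrit, 0.05% parasitemia final) with test compounds; endpoint luminescence.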
Active calls of the source: *; i = inactive; u = inconclusive; x = not tested or not shown. Unless noted, calls follow the shape of the full dose curve.

SMILES | Shiga inhibitor | NS1 inh | SARS PLpro yeast | Cycloheximide cs | Pf growth 48h | Pf growth 96h
Cc1cc(=O)oc(C)c1C(=O)N[C@@H]1CCCCNC1=O | -15 | 5% | 4% | -1 | 12% | x
CN(C)C(=O)c1ccc(-c2cc(C(F)(F)F)nn2C)s1 | 53* | 0% | -2% | 39* | 198% | 103%
CC(=O)Nc1ccc(NC(=O)/C(Cl)=C/c2ccccc2)cc1 | 157* | -59% | -7% | 47* | 55% | 21%
O=C(c1cnn(C(=O)c2ccco2)c1)c1cc(Cl)cc(Cl)c1O | x | x | -3% | x | x | x
CCOC(=O)CNC(=O)CSc1ncnc2c1cnn2-c1ccc(Cl)cc1 | -4 | -4% | 8% | -3 | 18% | x
Cc1ccc(F)cc1N=Cc1c(O)c2ccccc2oc1=O | -17 | -4% | -3% | -1 | 1% | 2%
Nc1c(N2CCCCC2)c2ccccc2oc1=O | -3 | x | -3% | 13 | 8% | u
CN(CC(=O)NCc1ccccn1)S(=O)(=O)c1ccc2ccccc2c1 | -3 | -3% | 0% | -3 | 20% | 18%
COc1ccc(C2CC(C(F)(F)F)n3nc(CO)c(Cl)c3N2)cc1OC (centres undefined) | -12 | 0% | 1% | -4 | 1% | 7.4µM*
O=C(c1ccc(CS(=O)(=O)c2ccc(Br)cc2)o1)N1CCCC1 | 23 | 7% | 4% | -2 | x | 7.4µM*
CC(/C=C/c1ccc2c(c1)OCO2)=N/NC(=O)c1cccnc1 | 62* | 6% | 2% | 23* | 36% | 39%
CC(C)Sc1nc(SCC(=O)O)c2c3c(sc2n1)COC(C)(C)C3 | 54* | u | 0% | 43* | u | u
O=C(NC(=S)N(CCCCO)C1CCCCC1)c1sc2ccccc2c1Cl | -8 | -43% | -4% | 1 | u | u
Cc1c(NC(=O)c2ncn[nH]2)cccc1-c1nc2ccccc2s1 | -9 | -4% | -2% | 9 | 55% | 50%
CCN(CC(=O)Nc1ccc(NC(C)=O)cc1)C(=O)c1ccc2c(c1)S(=O)(=O)N=C1CCCCCN12 | x | x | 2% | x | -24% | 35%
C[C@H](NC(=O)c1ccccc1Cl)C(=O)OCC(=O)N1CC2(C)CC1CC(C)(C)C2 (some centres undefined) | 8 | -6% | 9% | 12* | 16% | 9%
COc1ccc2oc(C(=O)OCC(=O)Nc3cc(S(=O)(=O)N4CCOCC4)ccc3OC)c(C)c2c1 | x | x | 0% | x | 8% | 31%
COc1ccccc1N(CC(=O)NCCSCc1ccccc1)S(=O)(=O)c1ccc(C)cc1 | -10 | 1% | -3% | -3 | u | 2.6µM*
Cc1cc(OCC(=O)NCCc2c[nH]c3ccccc23)c2c(C)cc(=O)oc2c1 | -7 | 2% | -1% | 0 | u | u
Cc1cc(OCc2cccc(Cl)c2)c(C)cc1CN1CCOCC1 | 25 | -56% | -3% | 24* | 76% | u
CCC(C)C(=O)Nc1nc(C)c(-c2csc(Nc3cc(OC)ccc3OC)n2)s1 (centres undefined) | -12 | 17% | 6% | -2 | 2.3µM* | 9.3µM*
CCc1ccccc1NC(=O)C(CC)Sc1nc2cc3c(cc2c(=O)n1Cc1ccco1)OCO3 (centres undefined) | -5 | 12% | 4% | 2 | 15% | i
COc1ccc(C(=O)N2CCc3ccccc32)cc1 | 46* | -13% | 11% | 30* | 11% | -29%
Cc1cccc(NC(=O)c2ccc(NC(=O)c3ccccc3Br)cc2)c1 | 37 | -2% | 2% | 20* | -13% | -19%
Cc1cccc(C(=O)O/N=C(\c2ccccc2)c2cccnc2)c1 | -6 | -28% | -32% | 3 | -19% | 16%
SMILES | Shiga inhibitor | NS1 inh | SARS PLpro yeast | Cycloheximide cs | Pf growth 48h | Pf growth 96h
CC(C)CCN(C(=O)c1ccc(Br)cc1)c1c(N)n(Cc2ccccc2)c(=O)[nH]c1=O | x | x | -20% | x | 7% | -10%
O=C1CC(N2CCC(C(=O)N3CCCCC3)CC2)C(=O)N1 (centres undefined) | -2 | -9% | 0% | -2 | 11% | 15%
Cc1ccc2oc(C(=O)Nc3ccc(S(=O)(=O)Nc4ncccn4)cc3)c(C)c2c1 | -6 | -4% | 0% | -3 | -1% | u
CC(OC(=O)C1CC(=O)N(Cc2ccco2)C1)C(=O)Nc1ccccc1[N+](=O)[O-] (centres undefined) | x | x | 2% | x | 5% | -15%
COCCN(C(=O)COC(=O)c1cc(C)oc1C)c1c(N)n(Cc2ccccc2)c(=O)[nH]c1=O | x | x | -6% | x | u | 8%
Cc1ccc(-c2noc(-c3ccccc3C(=O)N3CCN(C)CC3)n2)cc1 | 60 | 9% | 10% | 13 | 11% | 28%
N#C/C(=C\c1c[nH]c2ccccc12)C(=O)NC1CCCC1 | 42* | 5% | -4% | 22* | 12% | u
CCC(=O)N1CC2(CC(c3cccc(NC(=O)CC(c4ccccc4)c4ccccc4)c3)=NO2)C[C@H]1C(N)=O (some centres undefined) | -4 | -5% | -2% | -3 | 36% | 0%
O=C(Nc1ccc(C(=O)N2CCCC2)cc1)c1ccc(F)cc1Cl | 13 | -3% | 1% | 11 | -1% | 46%
CC1(C)CC(=O)C2=C(C1)C(c1cn(-c3ccccc3)nc1-c1ccccc1)C(C#N)=C(N)O2 (centres undefined) | 2 | 7% | 0% | 23* | u | -27%
Cc1ccn2cc(CCNC(=O)CC3CCCCC3)nc2c1 | -11 | x | 1% | 9 | 30% | 0%
Cc1ccc(C2=Nc3ccccc3S[C@@H](c3cccc([N+](=O)[O-])c3)C2)cc1 | x | -3% | x | x | x | x
CCN(C(=O)CSc1n[nH]c(-c2cc(Cl)ccc2OC)n1)C1CCS(=O)(=O)C1 (centres undefined) | x | x | 2% | x | -2% | u
CC(C(=O)Nc1cccc([N+](=O)[O-])c1)N1CCN(C/C=C/c2ccccc2)CC1 (centres undefined) | -16 | -3% | -17% | -1 | u | 13µM*
COc1ccccc1NS(=O)(=O)c1cc(C(=O)NCC(c2ccco2)N2CCCCC2)ccc1C (centres undefined) | x | x | x | x | 12µM* | 8.3µM*
CCN(Cc1nc2cc(Cl)ccc2c(=O)[nH]1)C(=O)C1CC(=O)N(c2cccc3ccccc23)C1 (centres undefined) | x | x | 2% | x | 10µM* | u
O=C1CCCN1Cc1ccccc1 | 7 | 8% | 1% | -2 | 19% | 41%
O=C(O)C(Cc1ccc(F)cc1)c1ccccc1 (centres undefined) | -1 | -29% | -1% | -2 | 47% | 3.3µM*
CN(C)c1ccc(CNc2ncc(Br)cc2Br)cc1 | 66* | -12% | -13% | 34* | 44% | 160%
Cc1ccccc1OCC(=O)Nc1ccccc1-c1ccccc1NC(=O)COc1ccccc1C | -4 | -17% | 5% | -5 | 8.3µM* | 9.3µM*
COCCC(=O)N1CCC(Oc2ccc(C(=O)N(C)C3CCCCC3)cc2)CC1 | x | -11% | 6% | 12* | -6% | u
CCC(C(=O)NC1CCCC1)N(C(=O)Cn1nnc(-c2ccc(C)o2)n1)c1ccc(F)cc1 (centres undefined) | -5 | 2% | 7% | -1 | -2% | 12µM*
CCOC(=O)c1c(NC(=O)COC(=O)CCOc2ccccc2C)sc(C(=O)NC)c1C | x | x | -16% | x | -4% | -13%

High-throughput results as filed in PubChem BioAssay.
